Data on 56 molecules can be found in ChEMBL document CHEMBL3988442, “University of Dundee, Small-Polar-MMV Screening Library” (2021).

Structures are written as SMILES. Among all 69,000 compounds or so, about 420 (0.61%) showed an effect of 50% or more. Only a selection was taken, and strong results are over-represented in it overall.

The test concerns the target T1, Histidine--tRNA ligase (Leishmania infantum) (UniProt A4I591).
T1 sequence (whole entry): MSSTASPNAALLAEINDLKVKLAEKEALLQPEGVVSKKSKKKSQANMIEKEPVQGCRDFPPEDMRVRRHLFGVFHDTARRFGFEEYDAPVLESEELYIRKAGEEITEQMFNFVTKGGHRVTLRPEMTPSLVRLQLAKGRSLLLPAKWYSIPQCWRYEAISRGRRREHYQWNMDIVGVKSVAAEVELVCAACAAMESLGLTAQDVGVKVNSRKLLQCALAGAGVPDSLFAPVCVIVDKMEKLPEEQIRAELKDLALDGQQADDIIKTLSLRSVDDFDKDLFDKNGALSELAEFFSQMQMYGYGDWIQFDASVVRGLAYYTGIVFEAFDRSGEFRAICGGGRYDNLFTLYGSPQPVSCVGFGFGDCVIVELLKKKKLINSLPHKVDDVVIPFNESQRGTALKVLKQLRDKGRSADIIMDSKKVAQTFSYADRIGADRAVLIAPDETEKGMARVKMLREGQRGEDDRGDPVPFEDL
Description: Leishmania infantum Histidine tRNA synthetase (LdHisRS). Details: scale not given: in the data most compounds retested in dose-response had high values. Conditions: 30 µM. It counts as functional.
Turning to `CCOc1cccc(C(=O)N2C[C@H]3CC[C@@H]2CN(C(=O)C2CCC2)C3)c1`, the Percent Effect is 4%.
The result for `CN(C)CCO[C@H]1CN(C(=O)c2cccs2)[C@@H]2COC[C@H]12` reads 10.9%; that for `N#Cc1cccc(CN2CCN(C(=O)C3CCC3)[C@@H]3CS(=O)(=O)C[C@@H]32)c1`, 23.3%; that for `Cn1cccc1C(=O)N1C[C@@H]2CCCO[C@@H]2[C@H](N2CCOCC2)C1`, 17.5%.
Consider `COCCn1cc(NCc2cn(C)nc2-c2ccncc2)cn1`, for which the Percent Effect is 51.8%.
`O=C1NCCN1C1CCCN(Cc2coc(-c3cccs3)n2)C1` (stereo unspecified): the Percent Effect was found to be 13.4%.
The result for `CN(C)C(=O)NC[C@H]1OC[C@@H]2CCN(Cc3ccoc3)C[C@@H]21` reads -1.89%; that for `CC(C)OCCCNC(=O)[C@@]12CNC[C@@H]1CN(S(C)(=O)=O)C2`, -3.23%; that for `c1cnnc(N2CCCC(NCc3nc(-c4ccco4)no3)C2)c1` (stereo unspecified), 0.926%.
The result for `COCCN(C)C(=O)c1nc2c(s1)CCCN2c1ncccn1` reads 17.5%; that for `Cc1cc(=O)n(C)cc1NC(=O)CC1CCC1`, 75%.
The figure for `NC[C@H]1CC[C@H](C(NC(=O)c2ccccn2)c2ccccn2)CC1` (stereo partly specified) is 22.9%; for `Cc1cnc(N2C[C@H]3C[C@H](C(=O)N4CCN(C)CC4)N(C)[C@H]3C2)nc1` it is 5.05%.
As for `CCCn1nc2c(cc1=O)CN(Cc1nc(-c3ccoc3)no1)CC2`, the Percent Effect turned out to be 2.67%.
On to `O=C1CC2(CCN(Cc3ccc(C(F)(F)F)nc3)CC2)CN1`, for which the Percent Effect stood at 15.4%.
The figure for `Cc1cc(=O)n(C)cc1NC(=O)Cc1cccc(Cl)c1` is 107%.
As for `Cc1cccc(C(=O)N2CCN(S(C)(=O)=O)[C@@H]3CS(=O)(=O)C[C@@H]32)n1`, the Percent Effect turned out to be -2.67%.
For the molecule `O=C1CCC(C(=O)Nc2cnn(-c3ccccc3Cl)c2)N1` (stereo unspecified), the Percent Effect came to 19.5%.
The figure for `Cc1nccc([C@H]2C[C@@H]3CCN(S(=O)(=O)C4CC4)C[C@H]3O2)n1` is 11.1%; for `Cc1ccc(CN2CC[C@H]3C[C@@H](c4nc(C5CC5)cs4)O[C@@H]3C2)o1` it is 19.8%.
On to `COCCOCCNc1cncc(Br)c1`, for which the Percent Effect worked out at 45.5%.
The figure for `Cc1ncsc1CN1C[C@@H]2COC[C@]2(CNC(=O)c2ccccc2)C1` is 20.5%; for `O=C(c1ccccn1)N1CC[C@H]2[C@H]1CCN2S(=O)(=O)C1CC1` it is 14%.
For `CCc1ncc2c(n1)CN(Cc1nnc(Cc3ccccc3)o1)CC2`, the Percent Effect turned out to be 31.2%.
The result for `Cc1ncc2c(n1)CN(CC1CCCCO1)CC2` (stereo unspecified) reads 25.7%; that for `CC(NC(=O)N1CCC(OCc2ccccc2)CC1)c1nncn1C` (stereo unspecified), 20.3%; that for `CCCn1nc2c(cc1=O)CN(CC(=O)N(C)c1nccs1)CC2`, 24.6%.
The result for `Cc1ccccc1-c1ncc(CNCc2csc(C(C)C)n2)s1` reads 20%; that for `CN(C)S(=O)(=O)N1CC[C@]2(O)CCN(c3nccs3)C[C@@H]2C1`, 20%.
The figure for `COc1cc(CCC(C)O)c(OC)c2c1OCO2` (stereo unspecified) is 0%; for `Cn1nc2c(cc1=O)CN(Cc1nnc(-c3ccc(F)cc3)o1)CC2` it is 78.7%.
Take `CCC1CN(CCC(=O)N(C)C)CCN1CCOC` (stereo unspecified): the Percent Effect stood at 50%.
For the molecule `COc1ccc(CNC(=O)Nc2ccc(CN3CCOC3=O)cc2)cc1`, the Percent Effect was 15.2%.
The result for `Cc1cc(C)n(CC(=O)N2CCCCC2CCN(C)C)c(=O)n1` (stereo unspecified) reads 16%.
The result for `CC(C)[C@H](NS(C)(=O)=O)C(=O)NCc1cc(-c2ccco2)n[nH]1` reads 54.3%.
The figure for `CCC[C@@H]1CN(C(=O)c2ccccc2C(C)=O)C[C@H]1N(C)C` is 8.57%; for `CN1CCCC(Cc2ccnc3ccncc23)CC1` (stereo unspecified) it is 0%; for `CN(C)C[C@H]1OC[C@@H]2CCN(C(=O)Cc3cccs3)C[C@@H]21` it is 7.89%.
With `Cc1noc(C)c1CN1CCc2nn(C(C)C)c(=O)cc2C1`, the Percent Effect is 53%.
As to `O=C(c1cnnn1-c1ccccc1)N1CCCC(c2ccn[nH]2)C1` (stereo unspecified), the Percent Effect came out at 15.7%.
The result for `Cc1cc(C(=O)Nc2cccn(Cc3ccc(F)cc3)c2=O)on1` reads 84.1%; that for `c1ncc2c(n1)CN(Cc1nc(-c3ccoc3)no1)CC2`, 34.9%.
In the case of `COC(=O)CN1N=C(C(=O)N2CCCC2)S(=O)(=O)c2ccccc21`, the Percent Effect was determined as 12.2%.
In the case of `COc1cccc(CN2C[C@@H]3COC[C@]3(COc3cccnc3)C2)c1`, the Percent Effect was found to be 19.3%.
The figure for `Cc1noc(CNc2c(N3CCCC3)cccc2N2CCCC2)n1` is 6.67%; for `Cc1csc(N2CCN(C(=O)CCC(=O)c3ccc(C)s3)CC2)n1` it is 50%; for `CC(C)NC(=O)C1Cc2nc(-c3ccsc3)sc2N1CC1CC1` (stereo unspecified) it is 51.4%.
The result for `O=C1CCC(C(=O)Nc2ccc(=O)n(Cc3ccccc3Cl)c2)N1` (stereo unspecified) reads 20.5%; that for `CC(=O)N1CC[C@H]2CC(=O)N(CCc3c[nH]cn3)CC[C@H]2C1`, 9.46%; that for `CC(C)CNC(=O)[C@H]1C[C@@H]2CN(C(=O)NCC3CCCCC3)C[C@H]1O2`, 17.2%.
The figure for `O=C(Cc1cccc(F)c1)N1C[C@H]2CN(Cc3ccccn3)C[C@H]2C1` is 15.4%; for `O=c1[nH]nc(CNc2cncc(Br)c2)[nH]1` it is 11.1%.
`Cc1cc(CN2CC[C@H]3OCC[C@@]3(C(=O)NCc3ccco3)C2)no1`: the Percent Effect amounted to 11.4%.
`NC(=O)c1cc(-n2cc(-c3cccc(C(=O)O)c3)cn2)cs1`: the Percent Effect is 10.5%.
The result for `O=C1[C@H]2CN(Cc3ccccc3)C[C@H]2CN1CCN1CCCC1` reads 17.3%; that for `COCCN1C(=O)CC[C@]12CC[C@@H](NC(=O)c1cnccn1)CC2`, -179%.
